Compounds without any hit were thinned out: in the full panel of roughly 83,000, 20% have a hit.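 Compound tested at a single concentration for 48 hours in 96-well plates; a percent growth value below 10 was scored as active.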 Activity calls are given as the source filed them.

The test relates to HCC-2998 colon. The experiment in a line: NCI-60 one-dose screen, 48 h (100 = growth as untreated, 0 = no growth, -100 = all killed). Particulars: 10 µM unless noted.
Consider `CC(=O)c1ccc(Nc2nc(NCCO)nc(Nc3ccc(Cl)cc3)n2)cc1`, for which the growth was 105% (inactive).

On to `Cc1ccc(C2CC(c3ccc(Nc4nc(NCCO)nc(Nc5ccc(Cl)cc5)n4)cc3)=NN2c2cc(Cl)cc(Cl)c2)cc1` (centres undefined), for which the growth was 111% (inactive).

For `CCCCN1CCN(c2ccc3nc(-c4ccc5nc(-c6ccc(OC)c(OC)c6)[nH]c5c4)[nH]c3c2)CC1`, the growth is -70.2% (active).

For the compound `Cc1cccc(NC(=O)c2sc3nc4c(cc3c2N)CCCC4)c1C`, the growth was 22.8% (inactive).

For `CCOC(=O)c1cc2c(n1Cc1cc(OC)c(OC)c(OC)c1)-c1oncc1CCC2`, the growth is 17.2% (inactive).

Regarding `Clc1ccc(Oc2ccc(Nc3ncnc4onc(-c5ccccc5)c34)cc2)c(Cl)c1`, the growth is 103% (inactive).

`O=C(Nc1ccc(C23CC4CC(CC(c5ccccc5)(C4)C2)C3)cc1)c1cccs1`: the growth is 74.8% (inactive).

`COc1cc(C(=O)Nc2ccc(-c3nc4ccccc4[nH]3)cc2)cc(OC)c1OC`: the growth was 57.6% (inactive).

For `CCOC(=O)C1(C(=O)OCC)N=C(c2ccccc2)C=C1c1ccccc1`, the growth is 105% (inactive).

In the case of `CC1=C(CC(=O)c2cccc([N+](=O)[O-])c2)C(=O)c2ccccc2C1=O`, the growth was 96.9% (inactive).

For `O=c1cc(NC2CCN(CCCc3ccccc3)CC2)c2cc(Cl)ccc2o1`, the growth is -6.89% (active).

With `O=S(=O)(Nc1ncccn1)c1ccc(NC2Nc3nc4ccccc4nc3S2)cc1` (centres undefined), the growth is 108% (inactive).

As for `COc1ccc(-c2cc(=O)c3c(OC)c4ccoc4c(/C=C/C=O)c3o2)cc1`, the growth was 92.3% (inactive).

Regarding `COc1cccc2cc(N(C)c3nc(C)nc4ccsc34)ccc12`, the growth is 7.08% (active).

On to `CC[C@@H](C)[C@H](NC(=O)Cn1cc(CNC(=O)[C@@H](NC(=O)OCc2ccccc2)C(C)C)nn1)C(=O)O`, for which the growth was 101% (inactive).

`COc1cc(/C=C/C(=O)c2ccc(Nc3nc(NCCO)nc(N4CCOCC4)n3)cc2)cc(OC)c1OC`: the growth is 20% (inactive).

Take `Cc1ccccc1CNC(=O)C1CN(c2ccc(Cl)cc2)N(c2ccc(Cl)cc2)C1=O` (centres undefined): the growth is 100% (inactive).

For the compound `COc1ccc(Cn2c(Br)c3c(c2-c2cc(OC)c(OC)c(OC)c2)CCc2sc(NC(C)=O)nc2-3)cc1`, the growth is 70.2% (inactive).

Consider `CC(C)(C)c1ccc(C2CC(=O)C3=C(C2)Nc2ccccc2N(C(=O)c2ccccc2Cl)C3c2ccc(F)cc2)cc1` (centres undefined), for which the growth is -21.2% (active).

As to `CCOC(=O)c1ccc(N=Cc2sc(=O)[nH]c2O)cc1`, the growth was 101% (inactive).

Turning to `COC(=O)/C(CCC=C(C)C)=C1\[C@@H](OC(C)=O)C[C@@]2(C)[C@H]1C[C@@H](O)[C@H]1[C@@]3(C)CC[C@H](NCc4ccccc4)[C@@H](C)[C@@H]3CC[C@@]12C`, the growth was 72.8% (inactive).

Consider `Cc1cccc2c(=O)c3c(sc12)c(NCCCNCCO)nc1ccccc13`, for which the growth was 12.7% (inactive).

For the compound `C[C@@H](C(=O)NCCCC#Cc1cnc(Nc2ccc(C#N)cc2)nc1NC1CC1)N(C)C(=O)/C=C/CN(C)C`, the growth was 64.5% (inactive).

On to `COc1ccc(/C=c2\sc3n(c2=O)NC2C(N=3)N(C)C(=O)N2C)cc1` (centres undefined), for which the growth was 108% (inactive).

Take `Cn1cc([C@@H]2Nc3ccc4[nH]ncc4c3[C@H]3[C@H]4CCC(C4)[C@H]32)c(C(F)(F)F)n1`: the growth was 82.8% (inactive).

For the compound `COc1cc2cc3c(=O)n4c(cc5cc(OC)ncc54)c(=O)n3c2cn1`, the growth was 106% (inactive).

With `COc1ccccc1C(=O)/C=C/c1ccccc1`, the growth was 103% (inactive).

As to `CCCc1c(C)c2sc(=O)[nH]c2[nH]c1=O`, the growth was 106% (inactive).

In the case of `Clc1ccc(Nc2scc3[n+]2CCC3)cc1`, the growth was 104% (inactive).

On to `CNCCNc1nc2ccccc2c2c(=O)c3cc(F)ccc3sc12`, for which the growth is -41.8% (active).

On to `O=C(Nc1ccc(Cl)cc1)c1cc2ccccc2cc1OP(=O)(O)O`, for which the growth was 47.9% (inactive).

With `COc1cc(C=C2C(=O)N(C)C(=O)N(C)C2=O)cc(CN2CCCCC2)c1O`, the growth is 103% (inactive).

Turning to `O=C(Nc1ncc(Cc2cccc(C(F)(F)F)c2)s1)C1COc2ccccc2O1` (centres undefined), the growth is 98.5% (inactive).

Take `Cc1c(-c2noc(-c3ccc([N+](=O)[O-])cc3)n2)no[n+]1[O-]`: the growth is 102% (inactive).

On to `O=C(N/N=C/c1ccccc1Cl)C(=O)Nc1cccc(C(F)(F)F)c1`, for which the growth was 96.6% (inactive).

On to `O=C(NC1CCN(Cc2ccccc2)CC1)c1cc2nc(-c3ccc(Cl)s3)cc(C(F)(F)F)n2n1`, for which the growth is 84.2% (inactive).

As for `COc1cccc(-c2nn(C)c3sc(C(=O)NCCN4CCN(c5ccccc5F)CC4)cc23)c1`, the growth was -41.1% (active).

Regarding `COc1ccc(C(=O)C2CC2c2ccc(Cl)cc2)cc1` (centres undefined), the growth is 98.8% (inactive).

For the compound `Nc1ccc(C2c3ccccc3Oc3ccccc32)cc1`, the growth was 117% (inactive).

For the origin of these results see PubChem BioAssay (NCI).
